Results from PubChem BioAssay AID1159580 (chemical genetic matrix, 2015).
Values joined by “and” are separate entries in the source; they are usually repeats but may differ in a detail not shown here. Equal entries are not always repeated. The campaign covered roughly 5,500 compounds. About 2,000 (36%) were called active. About 18% were inconclusive and are not listed. Cut-off read from the data, not from the text of the source: active = normalized growth mostly below about 0.91 (no sharp cut-off); inconclusive = no clear call, values can overlap the other calls; inactive = mostly above about 0.92. This is one part of the list.

Assay: chemical genetic growth profiling, strain panel (AID 1159580);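 note: tested at 20 µM; growth read once vehicle control cultures reached saturation at 30 °C; 1 = growth at the plate median or of vehicle wells; lower values mean less growth of the strain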
Conditions: S. cerevisiae deletion strains, growth OD

Measured: normalized growth

Oc1ccc(Cl)cc1Cc1cc(Cl)ccc1O
active: locus YAL013W, strain DEP1, hits give low values 0.0573 | locus YAL021C, strain ccr4, hits give low values 0.0695 | locus YAL026C, strain drs2, hits give low values 0.0747 | locus YAL030W, strain snc1, hits give low values 0.0569 | locus YBL061C, strain skt5, hits give low values 0.0645 | locus YBR009C, strain hhf1, hits give low values 0.0651 | locus YBR021W, strain FUR4, hits give low values 0.253 | locus YBR023C, strain chs3, hits give low values 0.07 | locus YBR171W, strain sec66, hits give low values 0.124 | locus YBR229C, strain ROT2, hits give low values 0.0685 | locus YBR231C, strain swc5, hits give low values 0.0629 | locus YBR279W, strain paf1, hits give low values 0.0982 | locus YCL011C, strain gbp2, hits give low values 0.0575 | locus YCL016C, strain dcc1, hits give low values 0.0745 | locus YCL029C, strain bik1, hits give low values 0.0624 | locus YCL061C, strain MRC1, hits give low values 0.107 | locus YCL069W, strain vba3, hits give low values 0.0848 | locus YCR088W, strain abp1, hits give low values 0.0882 | locus YDL005C, strain med2, hits give low values 0.0747 | locus YDL035C, strain GPR1, hits give low values 0.0712 | locus YDL040C, strain nat1, hits give low values 0.0791 | locus YDL074C, strain BRE1, hits give low values 0.092 | locus YDL101C, strain DUN1, hits give low values 0.0631 | locus YDL134C, strain PPH21, hits give low values 0.0596 | locus YDL185W, strain tfp1, hits give low values 0.0573 | locus YDL192W, strain arf1, hits give low values 0.0725 | locus YDR001C, strain nth1, hits give low values 0.107 | locus YDR069C, strain doa4, hits give low values 0.0709 | locus YDR101C, strain arx1, hits give low values 0.0668 | locus YDR137W, strain rgp1, hits give low values 0.0823 | locus YDR150W, strain NUM1, hits give low values 0.141 | locus YDR159W, strain sac3, hits give low values 0.0887 | locus YDR162C, strain NBP2, hits give low values 0.0492 | locus YDR195W, strain ref2 0.12 | locus YDR297W, strain sur2, hits give low values 0.0586 | locus YDR318W, strain mcm21, hits give low values 0.0649 | locus YDR334W, strain swr1, hits give low values 0.0861 | locus YDR335W, strain msn5, hits give low values 0.0832 | locus YDR388W, hits give low values 0.0554 | locus YDR392W, strain spt3, hits give low values 0.0992 | locus YDR502C, strain sam2, hits give low values 0.0624 | locus YEL003W, strain gim4, hits give low values 0.0565 | locus YEL037C, strain rad23, hits give low values 0.271 | locus YEL061C, strain CIN8 (second series), hits give low values 0.0757 | locus YEL061C, strain CIN8, hits give low values 0.0536 | locus YER015W, strain faa2, hits give low values 0.0622 | locus YER016W, strain bim1, hits give low values 0.0644 | locus YER110C, hits give low values 0.0746 | locus YER111C, strain swi4, hits give low values 0.0777 | locus YER155C, strain BEM2 (second series), hits give low values 0.109 | locus YER155C, strain BEM2, hits give low values 0.0649 | locus YER167W, strain BCK2, hits give low values 0.0527 | locus YFR010W, strain ubp6, hits give low values 0.185 | locus YGL078C, strain dbp3, hits give low values 0.0765 | locus YGL086W, strain mad1, hits give low values 0.0581 | locus YGL167C, strain pmr1, hits give low values 0.0782 | locus YGL173C, strain kem1, hits give low values 0.101 | locus YGL227W, strain vid30, hits give low values 0.0709 | locus YGL240W, strain doc1, hits give low values 0.08 | locus YGL248W, strain PDE1, hits give low values 0.0764 | locus YGL253W, strain hxk2, hits give low values 0.0817 | locus YGR078C, strain PAC10, hits give low values 0.0754 | locus YGR135W, strain pre9, hits give low values 0.0765 | locus YGR229C, strain SMI1, hits give low values 0.0636 | locus YGR252W, strain gcn5, hits give low values 0.146 | locus YHR013C, strain ard1, hits give low values 0.109 | locus YHR027C, strain rpn1, hits give low values 0.0641 | locus YHR030C, strain SLT2, hits give low values 0.0512 and 0.0939 | locus YHR079C, strain IRE1 (second series), hits give low values 0.0561 | locus YHR079C, strain IRE1, hits give low values 0.102 | locus YHR094C, strain hxt1, hits give low values 0.0607 | locus YHR129C, strain ARP1, hits give low values 0.0651 | locus YHR142W, strain chs7, hits give low values 0.0876 | locus YHR200W, strain rpn10, hits give low values 0.0673 | locus YIL066C, strain RNR3, hits give low values 0.0647 | locus YIL073C, strain SPO22, hits give low values 0.114 | locus YIL125W, strain kgd1, hits give low values 0.0642 | locus YIR030C, strain dcg1, hits give low values 0.0657 | locus YJL092W, strain hpr5, hits give low values 0.111 | locus YJL095W, strain BCK1 (second series), hits give low values 0.057 | locus YJL095W, strain BCK1, hits give low values 0.0553 and 0.0954 | locus YJL115W, strain asf1, hits give low values 0.201 | locus YJL129C, strain trk1, hits give low values 0.0878 | locus YJL134W, strain LCB3, hits give low values 0.0583 | locus YJL154C, strain vps35, hits give low values 0.0851 | locus YJL164C, strain tpk1, hits give low values 0.0647 | locus YJL166W, strain qcr8, hits give low values 0.0615 | locus YJL168C, strain set2, hits give low values 0.0792 | locus YJL187C, strain SWE1 (second series), hits give low values 0.0719 | locus YJL187C, strain SWE1, hits give low values 0.0599 | locus YJR043C, strain POL32, hits give low values 0.0779 | locus YJR066W, strain TOR1, hits give low values -0.000659
